High-throughput results from PubChem.
TRPV1 ag = agonists of human vanilloid receptor 1 (TRPV1); TRPV1-expressing cells, Fluo-8 calcium influx, agonist mode; activation, % at 8.33 µM; 320,000 tested, 0.19% active; in the data active = activation above about 80%; inconclusive = between about 30% and that limit; note: 0% is about no effect
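TRPV1-expressing cells were cultured overnight at 35.5C and loaded with Fluo-8 calcium dye for 40 to 90 min at room temperature. After a 10 s baseline, compound was added and calcium influx was read kinetically for 3 min (ex 480/em 520 nm).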
RORgamma inh = ROR gamma (mouse) transcription inhibition; 310,000 tested, 5.4% active; P51450; AID 2551; Potency, µM (top dose mostly 53.6 µM), for inactives: top-dose activity change, negative = inhibition, usual class: inhibitors; Drosophila S2 Gal4-RORgamma UAS-luciferase reporter, 20 h; note: potency is the fitted concentration of half-maximal effect; % is set by controls: 0 for no effect and ±100 for the full control effect; nearly all actives have a fitted effect of over 60% in size
Target sequence (P51450 whole entry, looked up, the tested form may be a part): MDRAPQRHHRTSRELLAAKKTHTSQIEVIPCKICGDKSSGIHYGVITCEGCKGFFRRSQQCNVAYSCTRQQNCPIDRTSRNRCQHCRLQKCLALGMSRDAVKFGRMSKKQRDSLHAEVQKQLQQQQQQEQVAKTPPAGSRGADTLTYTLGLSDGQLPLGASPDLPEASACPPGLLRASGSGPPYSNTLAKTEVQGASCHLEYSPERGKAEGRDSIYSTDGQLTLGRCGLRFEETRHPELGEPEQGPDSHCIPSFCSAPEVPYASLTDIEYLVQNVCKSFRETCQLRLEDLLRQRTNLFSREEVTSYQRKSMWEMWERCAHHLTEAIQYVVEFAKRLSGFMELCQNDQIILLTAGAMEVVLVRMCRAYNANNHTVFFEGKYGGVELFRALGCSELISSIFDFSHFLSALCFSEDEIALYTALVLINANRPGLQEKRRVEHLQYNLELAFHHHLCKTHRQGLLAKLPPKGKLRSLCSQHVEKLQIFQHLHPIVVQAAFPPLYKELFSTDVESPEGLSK
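Drosophila Schneider cells stably carrying a metallothionein-driven Gal4 DBD–ROR gamma fusion and a UAS-Photinus luciferase reporter were exposed to compound for 1 hr, then induced with copper sulfate (700 uM final) for 20 hr at ambient temperature before luminescence reading.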
TRPV1 potentiator = human TRPV1 potentiation. TRPV1-expressing cells, Fluo-8 calcium influx, capsaicin EC20 potentiation. potentiation, % at 8.33 µM. 320,000 tested, 0.02% active. AID 540277; in the data active = potentiation above about 80%; inconclusive = between about 30% and that limit; note: 0% is about no effect
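Fluo-8 calcium influx in TRPV1-expressing cells, kinetic read (ex 480/em 520 nm). Compound added and read 3 min for agonist activity, followed by capsaicin at EC20 final and 2 min further read for enhancement.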
uPA surface inh = inhibitors of cell surface uPA generation. 330,000 tested, 0.31% active. cell surface uPA generation assay, qHTS. Potency, µM (top dose mostly 38.3 µM), for inactives: at the highest dose activity change, negative = inhibition, hits mostly inhibitors. AID 540303; active = well fitted inhibition curve with a large enough effect; inconclusive = small, poorly fitted or top-dose-only effect; inactive = no such curve, though single readings can be large or run the other way; tested in mouse RAW 264.7 cells; note: potency is the fitted concentration of half-maximal effect; % is set by controls: 0 for no effect and ±100 for the full control effect; nearly all actives have a fitted effect of over 55% in size
Gal4-VP16 FLuc = Gal4-VP16 reporter inhibition counter-screen; Drosophila S2 Gal4-VP16 UAS-luciferase, luminescence, 20 h; Potency, µM (series often up to 53.6 µM), without a hit: at the top dose activity, negative = inhibition, actives largely listed as inhibitors; 310,000 tested, 3.5% active; AID 2546;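 note: Gal4-VP16 expression switched on by copper sulfate through the metallothionein promoter; potency is the fitted concentration of half-maximal effect; % is set by controls: 0 for no effect and ±100 for the full control effect; nearly all actives have a fitted effect of over 50% in size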
An asterisk follows results filed as active; ? = inconclusive; . = no result given; [ ] = another dose, or the depositor's remark. Hits are enriched below; roughly 5.8% of the tested compounds scored in any of these assays. Unless noted, calls come from the whole dose curve; as a rule, active = well fitted curve in the direction sought with a large enough effect; inconclusive = small, poorly fitted or top-dose-only effect, or another doubt; inactive = no such curve, though single readings can be large; an effect the other way counts as inactive or inconclusive.

SMILES | TRPV1 ag | RORgamma inh | TRPV1 potentiator | uPA surface inh | Gal4-VP16 FLuc
COc1ccccc1NC(=S)N1CCCc2ccccc21 | -0.7 | 2.82µM* | 6.6 | 3.1% | -10.3%
S=c1[nH]nc(COc2ccccc2)n1/N=C/C=C/c1ccco1 | 2.4 | -41.6% | 0.1 | -2.0% | -3.5%
CC(C)c1ccc2[nH]c(O)c(N=NC(=S)NCCc3ccccc3)c2c1 | -1.8 | 2µM* | 10.7 | ? | 2.24µM*
Cc1nn(-c2nnc(C)c(=O)[nH]2)c(C)c1SCC(=O)Nc1ccc(F)cc1 | 1.5 | ? | -18.1 | -3.1% | 9.6%
Cc1cc(C)c(NC(=S)N(CCCN2CCOCC2)Cc2cccnc2)c(C)c1 | -5.5 | 0.6% | 7.9 | 0.9% | 4.1%[10 µM]
COc1ccc(-c2cnn3c(N)c(S(=O)(=O)c4ccccc4)cnc23)cc1 | 2.4 | 2.82µM* | -1.4 | -7.7% | 5.62µM*
Cc1ccc(-n2[nH]c(=O)c3cccnc32)cc1 | . | 21.3% | . | . | 5.2%
COc1cccc(/C=C/c2n[nH]c(=O)c(C#N)c2C)c1 | -2.5 | -39.8% | -4.4 | 0.3% | 10.3%
O=S(=O)(c1ccccc1)N1CCC2(CCN(c3ccccc3)CC2)CC1 | . | ? | . | . | -6.4%
O=C(CSc1nc2cc([N+](=O)[O-])ccc2n1-c1ccc(F)cc1)NC1CCS(=O)(=O)C1 (stereo unspecified) | 0.5 | -3.3%[10 µM] | -6.7 | -1.0% | -4.1%
COC(=O)c1sc(NC(=O)c2ccco2)nc1C | -3.1 | 30.9% | 4.1 | -0.2% | -11.8%
CC(C)c1ccc(NC(=S)NN(c2ccccc2)c2ccccc2)cc1 | -5.5 | 3.16µM* | 20.5 | -16.6% | 5.01µM*
COc1ccc2c(c1OC)C(=O)OC2N1C(=O)CC[C@H]1C(=O)Nc1ccc2c(c1)OCO2 (stereo partly specified) | 1.4 | -6.4% | 2.0 | 4.4% | -5.2%
CCN(Cc1ccccc1)S(=O)(=O)c1cc2[nH]c(=O)c(=O)[nH]c2cc1C | -1.5 | -24.2% | -24.6 | 4.1% | -4.7%
CCOC(=O)c1c[nH]c(=S)n(-c2ccccc2)c1=O | -2.2 | . | ? | -6.0% | .
COc1ccccc1CNC(=O)CC(C)c1ccccc1 (stereo unspecified) | 1.8 | 15.8% | 16.9 | 11.2% | -5.0%
Cc1cc(C)cc(NC(=O)c2ccc3c(c2)CCN3S(C)(=O)=O)c1 | ? | -8.6% | -7.2 | 7.1% | 22.5%
Cc1nn2c(Nc3ccc(F)cc3)c3c(nc2c1-c1ccccc1)CCC3 | -1.2 | 2.82µM* | -5.0 | 1.0% | ?
CCN1CNC(=S)N(c2cccc(C)c2C)C1 | -0.7 | 11.2µM* | ? | . | ?
COc1ccc(NCc2nnc(SCC(=O)c3ccc(OC)cc3)n2C)cc1 | -6.4 | -0.8% | 8.5 | -0.9% | ?
Cc1cc(C)n(-c2ccc(C(=O)N3CCN(S(=O)(=O)c4ccc(Cl)cc4)CC3)cc2)n1 | -7.3 | . | 11.0 | -18.5% | .
CC1CCC(NC(=O)CCn2ccc3cc(S(=O)(=O)N4CCCC4)ccc32)CC1 (stereo unspecified) | 16.0 | 25.6% | -6.9 | -22.4% | -2.0%
Cc1ccc(C)c(N=Nc2ccc(O)c3ncccc23)c1 | 1.4 | 0.112µM* | ? | ? | -75.5%
O=C(O)CCCC[C@H]1SC[C@H]2NC(=O)N[C@@H]21 | . | 3.0%[16.9 µM] | . | . | 8.1%[17 µM]
CCCCc1ccc(NC(=S)NCC2CCCO2)cc1 (stereo unspecified) | 26.4 | 2.82µM* | 1.0 | 5.4% | ?
SMILES | TRPV1 ag | RORgamma inh | TRPV1 potentiator | uPA surface inh | Gal4-VP16 FLuc
CCCCNC(=O)COC(=O)c1c2c(nc3ccccc13)/C(=C/c1cccs1)CC2 | 2.0 | ? | -0.2 | -10.3% | ?
O=C(N/N=C/c1ccncc1)c1ccccc1 | 0.1 | 33.6% | -7.1 | -0.6% | 0.4%
COc1ccccc1NC(=O)C1CCCN(c2cnccn2)C1 (stereo unspecified) | 0.0 | -14.8% | 5.1 | 9.4% | 3.4%
CN1CCN(C(=O)CCN2C(=O)/C(=C\c3ccccc3F)SC2=S)CC1 | 5.2 | 5.62µM* | -5.3 | ? | -16.8%
COCCC(=O)N1CCC(Oc2ccc(C(=O)N3CCCC(OC)C3)cc2)CC1 (stereo unspecified) | 0.8 | -9.4% | 9.3 | -8.3% | -6.4%
Oc1ccc(/C=N/Nc2ccccc2)cc1 | 2.2 | 0.6% | 5.2 | -6.1% | -3.1%
Cc1ccc(NC(=O)CC2SC3=NCCN3C2=O)cc1 (stereo unspecified) | 3.0 | ? | 18.1 | -0.5% | 11.2µM*
CCOc1ccc(N=Nc2ccc(O)c3ncccc23)cc1 | -0.8 | 0.282µM* | 11.7 | -0.9% | 0.398µM*
Oc1oc(-c2ccccc2)nc1/C=N/c1nccs1 | -3.6 | 15.8µM* | 9.4 | 1.4% | ?
CCC(C)(C)NC(=O)CN(C(=O)CCC(=O)Nc1ccccn1)c1ccc2c(c1)OCO2 | 0.7 | -3.9% | -7.1 | 0.1% | 1.9%
O=C(Nc1ccccc1Cl)C1CCCN(S(=O)(=O)c2ccc(-n3cnnn3)cc2)C1 (stereo unspecified) | 22.4 | ? | -11.9 | 4.2% | -9.0%
COCCNC(=S)N/N=C/c1c2ccccc2cc2ccccc12 | 4.7 | 7.08µM* | 7.7 | -2.8% | ?
CNC(=S)Nc1ccc(C)cc1 | 1.4 | ? | 2.1 | 0.0% | 13.5%
CC1=C(SCc2ccccc2)C(=O)c2ccccc2C1=O | . | . | . | -11.6% | .
O=C(CCCCl)NC(=S)Nc1cc(C(F)(F)F)ccc1N1CCOCC1 | ? | 7.94µM* | -24.5 | -21.2% | ?
O=C1OC(c2ccc3c(c2)OCO3)=N/C1=C\c1ccc(C(=O)O)cc1 | -0.2 | 10.2% | 4.3 | -1.7% | -9.1%
Cc1ccc(-n2[nH]c(=O)c(-c3ccccn3)c2C)cc1 | -0.8 | 1.26µM* | -0.2 | -14.9% | 2.82µM*
COc1ccc(-c2cc(-c3ccccc3)n[nH]2)c(O)c1 | -2.2 | 3.98µM* | 8.1 | 0.5% | -3.4%[10 µM]
COC(=O)[C@H](CCSC)NC(=O)Cn1cnc(C(=O)Nc2ccc(C)c(C)c2)n1 | . | . | . | 10µM* | .
O=C1CCC(=O)N1c1ccc(-c2nc3ccccc3s2)cc1 | 2.3 | ? | 1.0 | -9.8% | ?
COC(=O)c1ccccc1NC(=S)NC(NC(=O)c1ccccc1[N+](=O)[O-])C(Cl)(Cl)Cl (stereo unspecified) | -2.5 | 12.6µM* | 10.2 | 1.5% | ?
COc1ccc2nc(C)c3c(c2c1)OC(C(C)(Cl)Br)C3 (stereo unspecified) | ? | 5.01µM* | -7.6 | 0.7% | -23.4%
Oc1[nH]c2ccccc2c1N=NC(=S)NCCc1ccccc1 | ? | 4.47µM* | -19.6 | -5.0% | 3.16µM*
CCN(CC)S(=O)(=O)c1cccc(C(=O)N/N=C/c2ccc(O)c(O)c2O)c1 | -1.4 | -31.8% | 5.3 | -1.8% | -7.4%
C=C1SC(Nc2c(C)cc(C)cc2C)=NC12CCCCC2 | 4.3 | ? | 17.1 | 1.5% | 0.631µM*
